More than one record can exist for a structure, and the calls need not agree. Activity calls are given as the source filed them. The calls were made as follows: active = hit-call score of the fitted dose curve at least 0.9, where 1 is the maximum; inactive = score below 0.9.
Test: ATG_EGR_CIS: Attagene CIS-FACTORIAL HepG2 Assay for human Early Growth Response 1 (EGR1) (AID 2282938)
Details: HepG2 Attagene CIS-FACTORIAL EGR reporter mRNA; actives raise or lower the signal
Experimental: ATG_CIS is a cell-based, multiplexed-readout assay that uses HepG2, a human liver cell line, with measurements taken at 24 hours after chemical dosing in a 24-well plate.ATG_EGR_CIS is one of 52 assay component(s) measured or calculated from the ATG_CIS assay. It is designed to make measurements of mRNA induction, a form of inducible reporter, as detected with fluorescence intensity signals by Reverse transcription polymerase chain reaction (RT-PCR) and Capillary electrophoresis technology.Data from the assay component ATG_EGR_CIS was analyzed into 1 assay endpoint. This assay endpoint, ATG_EGR_CIS, was analyzed with bidirectional fitting relative to DMSO as the negative control and baseline of activity. Using a type of inducible reporter, measures of mRNA for gain or loss-of-signal activity can be used to understand the reporter gene at the transcription factor-level as they relate to the gene EGR1. Furthermore, this assay endpoint can be referred to as a primary readout, because this assay has produced multiple assay endpoints where this one serves a reporter gene function. To generalize the intended target to other relatable targets, this assay endpoint is annotated to the dna binding intended target family, where the subfamily is zinc finger.
Human liver HepG2 cells are transiently transfected with multiple reporter transcription units (MRTUs) in 6-well plates using FuGene 6 reagent (Roche; 3 ml FuGene/1 mg DNA). The MRTU constructs are regulated by a cis-regulating element (promoter). […] A major difference between the CIS and TRANS system is that in CIS activities of endogenous TFs are measured, whereas the TRANS assay evaluates changes in activities of exogenous, chimeric NR-Gal4 proteins. […] At the end of 24 hour incubation, total RNA was isolated using TriZol reagent (Invitrogen). The isolated RNA is then reverse-transcribed using oligo(dT) primer and Mo-MLV reverse transcriptase (Invitrogen) with DNAse I (Ambion) treatment for 30 min. The one-tenth of the produced cDNA was amplified by PCR using Taq DNA polymerase (Invitrogen) and two reporter sequence-specific primers. The PCR products were fluorescently labeled by primer extension with 6-arboxyfluorescein (6-FAM) 5'-labeled reporter sequence-specific primer (2 min at 95 C, 20 s at 68 C and 10 min at 72 C) and these products were digested with 5U of HpaI (New England Biolabs) for 2h at 37 C. The fragments were purified using Qiaquick PCR columns (Qiagen), analyzed on an ABI 3130xL genetic analyzer (Applied Biosystems) with peak positions identified by using a set of X-rhodamine (ROX)-labeled MapMarker1000 molecular weight standards (BioVentures). The raw capillary electrophoresis data was processed using Attagraph software (Attagene).

Row | Structure (SMILES) | outcome | AC50
1 | ClCC(Cl)CCl | inactive | 
2 | Oc1cccc2cccnc12 | inactive | 70.1 µM (active)
3 | CCc1ccccc1N | inactive | 
4 | COP(=O)(OC)O/C(=C\Cl)c1cc(Cl)c(Cl)cc1Cl |  | 37 µM (active)
5 | CC(=[OH+])/C=C(/C)[O-].CC(=[OH+])/C=C(/C)[O-].CC(=[OH+])/C=C(/C)[O-].[Fe] | inactive | 
6 | ClC1(Cl)C2(Cl)C3(Cl)C4(Cl)C(Cl)(Cl)C5(Cl)C3(Cl)C1(Cl)C5(Cl)C24Cl (stereo not given) | inactive | 
7 | O=C1CCCN1 | inactive | 
8 | COP(=S)(OC)Oc1cc(Cl)c(Cl)cc1Cl | inactive | 
9 | O=Cc1cccc(Oc2ccccc2)c1 | inactive | 
10 | O=C1C2(Cl)C3(Cl)C4(Cl)C(Cl)(Cl)C5(Cl)C3(Cl)C1(Cl)C5(Cl)C24Cl (stereo not given) | inactive | 8.48 µM (active)
11 | N#Cc1ccccn1 | inactive | 
12 | CCCCP(CCCC)CCCC | inactive | 
13 | c1ccc(N=NNc2ccccc2)cc1 |  | 83.5 µM (active)
14 | COc1cc(OC)nc(NC(=O)NS(=O)(=O)c2ncccc2C(=O)N(C)C)n1 | inactive | 
15 | CC(=[OH+])/C=C(/C)[O-].CC(=[OH+])/C=C(/C)[O-].CC(=[OH+])/C=C(/C)[O-].[Al] | inactive | 
16 | COc1cc(-c2ccc(N)c(OC)c2)ccc1N | inactive | 27.9 µM (active)
17 | COS(=O)(=O)c1ccc(C)cc1 | inactive | 
18 | COc1cc2c(cc1OC)[C@@]13CCN4CC5=CCO[C@H]6CC(=O)N2[C@H]1[C@H]6[C@H]5C[C@H]43 | inactive | 
19 | CC(C)(c1ccc(OCC2CO2)cc1)c1ccc(OCC2CO2)cc1 (stereo not given) |  | 33.4 µM (active)

Row | Structure (SMILES) | outcome | AC50
20 | Cl/C=C\C[N+]12CN3CN(CN(C3)C1)C2 | inactive | 
21 | C[C@H]1CCCC(=O)CCC/C=C/c2cc(O)cc(O)c2C(=O)O1 |  | 10.2 µM (active)
22 | C=CCc1ccc(OC)cc1 | inactive | 
23 | CCOP(=S)(OCC)Oc1ccc(S(C)=O)cc1 (stereo not given) | inactive | 
24 | ClCCBr | inactive | 
25 | NNC(=S)NN | inactive | 
26 | Clc1ccc(C2(Cn3cncn3)CC(Br)CO2)c(Cl)c1 (stereo not given) | inactive | 
27 | OCC(O)CCl (stereo not given) | inactive | 
28 | COc1ccc(OC)c(C=O)c1 | inactive | 
29 | CCCCOCCOC(C)=O | inactive | 
30 | Cc1ccccc1N | inactive | 
31 | COP(=O)(OC)OC | inactive | 
32 | O=c1[nH]c(=O)[nH]c(=O)[nH]1 | inactive | 
33 | O=C(CCl)CCl |  | 48.8 µM (active)
34 | CCCCC(CC)CO[N+](=O)[O-] (stereo not given) | inactive | 
35 | CC(C)OC(=O)Nc1ccccc1 | inactive | 
36 | CCC(C)c1cccc(C(C)CC)c1O (stereo not given) | inactive | 
37 | CC(=O)[O][Hg][c]1ccccc1 |  | 4.73 µM (active)

Source: PubChem BioAssay (EPA / NIEHS)
